From PubChem BioAssay AID709 (SRMLSC, 2007) come the findings set out here.

The structures appear in SMILES notation. About 3,600 (5.5%) of roughly 65,000 compounds were called active.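 Rule for the calls: active = at 10 µM, mean starting fluorescence two-fold or more over control wells; inactive = the rest.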 This excerpt belongs to a sample that is enriched for actives.

The nature of the experiment: intrinsic fluorescence of library compounds, ex339/em460 – biochemical, MLSMR library, data from DPM-DC assay, artefact control, profiling panel (AID 709).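 Note: signal is the first read of a kinetic run.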 The following applies: compound autofluorescence, ex339/em460 nm, NADH buffer; at 10 µM; stronger effect = higher value; 1 = no-compound wells, NADH background.
As to `c1ccc(-n2ncc3c(N4CCCC4)ncnc32)cc1`, the fluorescence fold increase was 1.04 (inactive).

On to `CC(=NCC1CCCO1)c1c(O)[nH]c(=O)[nH]c1=O` (stereo unspecified), for which the fluorescence fold increase is 1.14 (inactive).

On to `COCCn1c(C)cc(C(=O)CSc2ncnc3sc4c(c23)CCC4)c1C`, for which the fluorescence fold increase was 1.55 (inactive).

As to `CC(=O)c1cc(-c2ccccc2)[nH]c1N1CCCC1`, the fluorescence fold increase is 1.05 (inactive).

Consider `NC(=O)C1CCN(C2OC(=O)c3ccccc32)CC1` (stereo unspecified), for which the fluorescence fold increase is 1.08 (inactive).

For `COc1ccc(CN2CC(C(=O)NCCN3CCN(c4ccccc4F)CC3)CC2=O)cc1` (stereo unspecified), the fluorescence fold increase was 1.08 (inactive).

Consider `C=CCNC(=O)CCCOc1cccc(C)c1`, for which the fluorescence fold increase was 1.09 (inactive).

Consider `O=C(c1c(Cl)nc2sccn12)N1CCCc2ccccc21`, for which the fluorescence fold increase was 1 (inactive).

In the case of `COc1cc(C(=O)Nc2nccs2)cc(OC)c1OC`, the fluorescence fold increase was 1.09 (inactive).

`O=C(COc1ccccc1F)NC1CC1`: the fluorescence fold increase was 1.01 (inactive).

Take `CC(C)OC(=O)C(C#N)c1nc2ccccc2nc1N1CCN(Cc2ccccc2)CC1` (stereo unspecified): the fluorescence fold increase was 1.82 (inactive).

Consider `CCCCC(=O)Nc1cc(C)c2c(=O)oc3ccccc3c2n1`, for which the fluorescence fold increase was 1.19 (inactive).

Take `Cc1ccccc1NC(=O)NCc1ccco1`: the fluorescence fold increase is 1.12 (inactive).

Regarding `COc1ccccc1CNC(=O)Cn1cc2c(n1)CCCC2`, the fluorescence fold increase was 1.13 (inactive).

In the case of `CCOC(=O)c1ccc(NC(=O)CS(=O)(=O)c2cn(CC)c3ccccc23)cc1`, the fluorescence fold increase is 1.08 (inactive).

In the case of `Cc1ccc(C(=O)CS(C)(=O)=O)cc1`, the fluorescence fold increase was 1.35 (inactive).

On to `O=C(OCC(=O)N1CCN(C(=O)c2ccco2)CC1)c1ccccc1Cc1ccccc1`, for which the fluorescence fold increase is 0.99 (inactive).

For the compound `CCOc1nc(OCC)nc(-n2cc(-c3ccccc3)nn2)n1`, the fluorescence fold increase is 1.06 (inactive).

In the case of `CCN1CCN(Cc2c(O)ccc3c(=O)c(-c4ccc(OC)c(OC)c4)c(C(F)(F)F)oc23)CC1`, the fluorescence fold increase is 1.18 (inactive).

On to `Cc1cc2cc(CNC(=O)c3ccc(S(=O)(=O)N4CCOCC4)cc3)ccc2[nH]1`, for which the fluorescence fold increase was 1.07 (inactive).

Consider `COc1ccc(OCC(=O)N2CCOCC2)cc1`, for which the fluorescence fold increase was 1.05 (inactive).

Consider `COC(=O)c1ccc(Oc2nc(Nc3ccc(F)cc3)nc(N3CCCC3)n2)cc1`, for which the fluorescence fold increase is 1.09 (inactive).

Consider `Cc1cccn2c(=O)c3cc(C#N)c(=NC(=O)c4cccnc4)n(CC4CCCO4)c3nc12` (stereo unspecified), for which the fluorescence fold increase is 2.38 (active).

Turning to `CN(C)c1nc2n(c(=O)n1)CCO2`, the fluorescence fold increase is 1.07 (inactive).

Consider `Cc1cc(C)c2c(n1)nn1c(N3CCN(c4cccc(Cl)c4)CC3)cc(C)nc21`, for which the fluorescence fold increase was 2.17 (active).

In the case of `CCOC(=O)CCc1c(C)c2ccc(OCc3nn[nH]n3)c(C)c2oc1=O`, the fluorescence fold increase is 3.81 (active).

Turning to `CCOC(=O)c1cnc2sccn2c1=O`, the fluorescence fold increase was 3.33 (active).

In the case of `COc1ccc(NS(=O)(=O)c2ccc(NC(=O)C(C)(C(F)(F)F)C(F)(F)F)cc2)nn1`, the fluorescence fold increase was 1.11 (inactive).

Take `Cc1cc(C)nc(N2CCN(c3ncnc4c3oc3ccccc34)CC2)n1`: the fluorescence fold increase is 1.27 (inactive).

As to `CCN(Cc1cc2cc(C)ccc2[nH]c1=O)S(=O)(=O)c1ccccc1`, the fluorescence fold increase is 1.54 (inactive).

On to `Cc1ccc(C)c(NC(=O)C2CCCN2C(=O)OC(C)(C)C)c1` (stereo unspecified), for which the fluorescence fold increase is 1.17 (inactive).

`O=S(=O)(c1cccc(S(=O)(=O)N2CCC(n3nnc4ccccc43)CC2)c1)N1CCCCC1`: the fluorescence fold increase was 1.05 (inactive).

Consider `Cc1ccc(S(=O)(=O)NC(C)C(=O)Nc2ccccc2C(=O)N2CCCC2)cc1` (stereo unspecified), for which the fluorescence fold increase was 1.1 (inactive).

As for `O=C1CC(c2cccc(Br)c2)C2=C(CCCC2=O)N1` (stereo unspecified), the fluorescence fold increase was 2.04 (active).

As for `Cc1nnc(SCC(=O)NCc2ccccc2)s1`, the fluorescence fold increase is 1.06 (inactive).

Turning to `CN1CCc2c(sc3c2c(NCc2ccco2)nc2nnnn23)C1`, the fluorescence fold increase was 2.08 (active).

As to `CCCSC1=C(C#N)C(c2ccccc2C)C(C(=O)OC)C(=O)N1` (stereo unspecified), the fluorescence fold increase is 1.13 (inactive).

`COCCNC(=S)c1ccc(OC)cc1`: the fluorescence fold increase is 1.02 (inactive).

In the case of `CCOc1ccc(Cn2nnc(C(=O)Nc3ccc(OC)cc3OC)c2N)cc1`, the fluorescence fold increase is 1.25 (inactive).

Consider `CCOC(=O)CC1=CC(=O)Nc2ccccc2N1`, for which the fluorescence fold increase is 1.15 (inactive).

For the compound `CC1(C)CC(=O)c2cc(OCC(=O)NCC3CCCO3)ccc2O1` (stereo unspecified), the fluorescence fold increase was 5.06 (active).

Consider `COc1ccc(C(=O)Nc2cccnc2)cc1C(=O)Nc1cccnc1`, for which the fluorescence fold increase is 1.05 (inactive).

Consider `O=C(CS(=O)(=O)Cc1ccccc1)NCC1CCCO1` (stereo unspecified), for which the fluorescence fold increase was 1.1 (inactive).

Consider `CCOc1ccc(Nc2oc(Cc3ccccc3)nc2C#N)cc1`, for which the fluorescence fold increase is 1.13 (inactive).

Regarding `CCN(c1ccccc1)S(=O)(=O)c1cccc(C(=O)O)c1`, the fluorescence fold increase is 0.98 (inactive).

On to `O=C(NCc1ccccn1)c1ccc2nc(-c3ccco3)c(-c3ccco3)nc2c1`, for which the fluorescence fold increase is 1.72 (inactive).

Regarding `CCCC(=O)N1c2ccccc2NC2=C(C(=O)CCC2)C1c1ccc(F)cc1` (stereo unspecified), the fluorescence fold increase is 1.08 (inactive).

Take `CCNCc1cc2cc(C)ccc2[nH]c1=O`: the fluorescence fold increase was 1.39 (inactive).

In the case of `COC(=O)Cc1csc(Nc2c(C)n(C)n(-c3ccccc3)c2=O)n1`, the fluorescence fold increase was 1.09 (inactive).

`CCOc1ccc(C2C(C(=O)NC)=C(C)Nc3nc4ccccc4n32)cc1OC` (stereo unspecified): the fluorescence fold increase was 1.15 (inactive).

Regarding `C=C(Br)Cn1c(CCCC)nc2ccccc21`, the fluorescence fold increase is 1.05 (inactive).

Consider `Cc1ccsc1-c1nc(CSCC(=O)NCCN2CCCC2)c(C)o1`, for which the fluorescence fold increase was 2.22 (active).

For the compound `CC(C)n1c(C(O)c2ccccc2)nc2ccccc21` (stereo unspecified), the fluorescence fold increase is 1.13 (inactive).

For the compound `COc1ccc(-n2ncc3c(N4CCc5ccccc54)ncnc32)cc1`, the fluorescence fold increase was 3.76 (active).

As to `CCC(c1nnnn1Cc1ccccc1)N(Cc1cc2cc(OC)ccc2[nH]c1=O)CC1CCCO1` (stereo unspecified), the fluorescence fold increase is 1.46 (inactive).

With `O=c1c2ccccc2oc2nc(C3CCCCC3)n(Cc3ccco3)c(=O)c12`, the fluorescence fold increase is 1.14 (inactive).

`O=c1[nH]c(-c2ccccc2)c(-c2ccccc2)[nH]1`: the fluorescence fold increase is 3.71 (active).

For `N#Cc1nc(-c2ccc(OCc3ccccc3)cc2)oc1NCCCN1CCOCC1`, the fluorescence fold increase was 3.88 (active).

Regarding `CCOc1cc(C2C(C(=O)OC)=CN(C3CCCC3)C=C2C(=O)OC)cc(Br)c1O`, the fluorescence fold increase is 2.88 (active).

For `Cc1cccc(Cn2c(SCCO)nc3c2c(=O)n(C)c(=O)n3C)c1`, the fluorescence fold increase was 0.95 (inactive).

As for `COCCCn1c(CCC(=O)O)ccc1-c1ccc(F)cc1`, the fluorescence fold increase was 3.84 (active).

Consider `Cc1nc(NC(=O)C23CCC(C)(C(=O)O2)C3(C)C)sc1C` (stereo unspecified), for which the fluorescence fold increase is 1.02 (inactive).

As to `O=[n+]1c2c(n([O-])c3cc(Br)ccc31)CCC2`, the fluorescence fold increase was 1.07 (inactive).

For `CC(=O)c1ccc(NC(=O)N[C@@H](Cc2ccccc2)C(=O)O)cc1`, the fluorescence fold increase is 1.09 (inactive).

For `c1ccc(-n2ncc(-c3nn[nH]n3)n2)cc1`, the fluorescence fold increase is 1.08 (inactive).

Consider `COc1cccc(-n2cc(C(=O)O)c3ccccc3c2=O)c1`, for which the fluorescence fold increase is 1.36 (inactive).

As to `Cn1cccc1C1(C(F)(F)F)NCCNC1=O` (stereo unspecified), the fluorescence fold increase is 1.11 (inactive).

For the compound `O=C(O)CCC(=O)N(Cc1cccs1)Cc1cccs1`, the fluorescence fold increase is 1.09 (inactive).

For `Cc1nc2nc(COc3ccccc3)[nH]n2c(=O)c1C`, the fluorescence fold increase is 1.17 (inactive).

With `Cc1cccc(-n2ncc3c(N4CCc5ccccc54)ncnc32)c1`, the fluorescence fold increase is 2.26 (active).

As for `CCS(=O)(=O)N1CCCC(C(=O)NCc2ccc(C)cc2)C1` (stereo unspecified), the fluorescence fold increase is 1.06 (inactive).

Consider `C[N+](C)(C)CCNC(=O)c1c(O)c2c([nH]c1=O)CCCC2`, for which the fluorescence fold increase was 1.18 (inactive).

Consider `COc1ccc2[nH]c3c(=O)n(Cc4ccco4)cnc3c2c1`, for which the fluorescence fold increase is 3.87 (active).

As for `CNC(=O)c1cc2c(ccc3ccccc32)oc1=N`, the fluorescence fold increase was 2.32 (active).

Consider `CCOC(=O)N1CCN(S(=O)(=O)c2cc3c(cc2C)NC(=O)CO3)CC1`, for which the fluorescence fold increase is 1.11 (inactive).

Turning to `CC(C)C[C@H](NC(=O)[C@@H]1O[C@H]1C(=O)O)C(=O)NCCCCN=C(N)N`, the fluorescence fold increase is 1.01 (inactive).

On to `Cn1nc(-c2ccc(Cl)cc2)c2cc(C(=O)NCc3ccco3)sc21`, for which the fluorescence fold increase is 2.11 (active).

Turning to `CN1CCN(CCCNC(=O)c2cc3c(=O)oc4ccccc4c3s2)CC1`, the fluorescence fold increase was 1.53 (inactive).

As to `Cc1ccc(C(=O)N2CCCCCC2)cc1Br`, the fluorescence fold increase is 1.08 (inactive).

Regarding `O=c1c2[nH]c3ccc(Cl)cc3c2ncn1Cc1ccccn1`, the fluorescence fold increase is 1.12 (inactive).

With `COc1cc(OC)cc(C(=O)Nc2ccc(-c3nc4ccccc4o3)c(O)c2)c1`, the fluorescence fold increase was 2.11 (active).

Regarding `CCn1nc(NC(=O)c2ccco2)c2cc3ccc(C)cc3nc21`, the fluorescence fold increase is 3.62 (active).

As for `CCOC(=O)N1CCN(C(=O)CNC(=O)Cc2ccc(Cl)cc2)CC1`, the fluorescence fold increase is 1.08 (inactive).

For the compound `C=CCn1c(N)c(S(=O)(=O)c2cccs2)c2nc3ccccc3nc21`, the fluorescence fold increase is 3.9 (active).

On to `Cc1ccc2[nH]c3c(c2c1)CN(C(=O)CN1CCN(c2ccccc2)CC1)CC3`, for which the fluorescence fold increase was 1.21 (inactive).

As for `COC(=O)C1=C(C)N(C)C(C)=C(C(=O)OC)C1c1cccc(Br)c1`, the fluorescence fold increase is 1.12 (inactive).

Regarding `COc1cccc(-c2cc3nc4c(c(N5CCC6(CC5)OCCO6)n3n2)CCCC4)c1`, the fluorescence fold increase was 1.74 (inactive).

`Cc1ccc2nc(-c3ccccc3)cc(C(=O)O)c2c1`: the fluorescence fold increase is 1.22 (inactive).

Consider `O=C(c1ccccc1-c1ccccc1)N1CCOCC1`, for which the fluorescence fold increase is 0.82 (inactive).

`CCOC(=O)c1c(NC(=O)c2ccc(Br)o2)sc2c1CCCC2`: the fluorescence fold increase is 2.17 (active).

`CCOC(=O)c1sc(/N=C/Nc2nc(C)c(C(=O)OCC)s2)nc1C`: the fluorescence fold increase was 4.03 (active).

Consider `Cn1c(=O)oc2cc(S(=O)(=O)N3CCC(C(=O)Nc4ccc(OC(F)(F)F)cc4)CC3)ccc21`, for which the fluorescence fold increase was 0.99 (inactive).

As for `COc1cc(CO)c(C2(CO)CCCC2)cc1OC`, the fluorescence fold increase is 1.08 (inactive).

On to `CCCCC(=O)Nc1ccc2c(c1)OCCO2`, for which the fluorescence fold increase is 1.08 (inactive).

With `Cc1cccc(N2CCN(Cc3c(C)n(C)n(-c4ccccc4)c3=O)CC2)c1C`, the fluorescence fold increase was 1.01 (inactive).

With `Cc1ccccc1N1C(=O)C2ON(c3ccccc3)C(c3ccncc3)C2C1=O` (stereo unspecified), the fluorescence fold increase is 1.04 (inactive).
